Laboratory results reported in PubChem BioAssay (EPA / NIEHS).
“And” between values parts separate entries of the source, which are not always exact repeats. Equal values may be shown once. The source made the active and inactive calls. The calls were made as follows: active = hit-call score of the fitted dose curve at least 0.9, where 1 is the maximum; inactive = score below 0.9.

read-out: E-selectin (Homo sapiens) (UniProt P16581); assay: BSK_SAg_Eselectin: BioMAP Diversity Plus: SAg Assay for Eselectin Biomarker Activity (AID 2283091); conditions: primary human HUVEC with PBMC; actives raise or lower the signal
Protocol: BSK_SAg is a cell-based, multiplexed-readout assay that uses umbilical vein endothelium and peripheral blood mononuclear cells, a human vascular primary cell co-culture, with measurements taken at 24 hours after chemical dosing in a 96-well plate.BSK_SAg_Eselectin is an assay component measured in the BSK_SAg assay. It measures E-selectin antibody related to regulation of gene expression using ELISA technology.Data from the assay component BSK_SAg_Eselectin was analyzed into 1 assay endpoint. This assay endpoint, BSK_SAg_Eselectin, was analyzed with bidirectional fitting relative to DMSO as the negative control and baseline of activity. Using a type of binding reporter, gain or loss-of-signal activity can be used to understand changes in the signaling as they relate to the gene SELE. Furthermore, this assay endpoint can be referred to as a primary readout, because this assay has produced multiple assay endpoints where this one serves a signaling function. To generalize the intended target to other relatable targets, this assay endpoint is annotated to the cell adhesion molecules intended target family, where the subfamily is selectins.
The levels of cell surface (or secreted, indicated by the prefix "s") biomarker endpoints were measured by ELISA. Overt cytotoxicity to cells in confluent adherent cultures (all systems other than the BT system) was assessed by measuring total protein levels using sulforhodamine B (SRB) staining in parallel cultures at the time of biomarker measurements, indicated as SRB endpoints. For proliferation assays for adherent cell types, individual cell types are cultured at sub-confluence and relative cell numbers quantified by SRB staining at time points optimized for each system (48 h: 3C and CASM3C systems; 72 h: BT and HDF3CGF systems; 96 h: SAg system). SRB was performed by staining cells with 0.1% SRB after fixation with 10% TCA and reading wells at 560 nm.Viability and proliferation of PBMC (T cells) was quantified by Alamar Blue reduction for the SAg and BT systems. For PBMC viability (referred to as PBMC Cytotoxicity within the assay endpoint names), cells were plated (75,000/well in a 96-well plate) and then chemical samples added for 1 h before addition of activators, SEB and TSST-1 (20 ng/mL final concentration each). Cells were incubated for 90 h. Then, Alamar Blue (20 uL/well) (Invitrogen, Cat DAL1100) was added for 6 h, and the plates were read with a fluorescence microplate reader at 546/580 nm (excitation/emission). For PBMC proliferation, cells were plated and activated as above but incubated for only 16 h prior to addition of Alamar Blue. Plates were read after 6 h.

Chain of E-selectin (Homo sapiens) (P16581 whole entry, looked up): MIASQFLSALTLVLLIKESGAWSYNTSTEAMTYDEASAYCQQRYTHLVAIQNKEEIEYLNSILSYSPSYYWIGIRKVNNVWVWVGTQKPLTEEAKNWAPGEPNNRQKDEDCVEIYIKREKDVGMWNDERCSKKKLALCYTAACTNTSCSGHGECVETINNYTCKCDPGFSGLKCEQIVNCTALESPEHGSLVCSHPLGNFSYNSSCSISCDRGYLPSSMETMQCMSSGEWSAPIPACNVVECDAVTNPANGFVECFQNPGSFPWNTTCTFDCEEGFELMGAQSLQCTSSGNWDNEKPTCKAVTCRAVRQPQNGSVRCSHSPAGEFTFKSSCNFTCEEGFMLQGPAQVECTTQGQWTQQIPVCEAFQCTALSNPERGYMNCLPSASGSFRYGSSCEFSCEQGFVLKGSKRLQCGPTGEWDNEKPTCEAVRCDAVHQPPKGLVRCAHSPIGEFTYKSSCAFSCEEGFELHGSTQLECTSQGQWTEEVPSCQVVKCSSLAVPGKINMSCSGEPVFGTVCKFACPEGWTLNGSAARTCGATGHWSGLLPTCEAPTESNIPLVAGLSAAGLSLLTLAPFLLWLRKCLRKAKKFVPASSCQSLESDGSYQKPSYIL

SMILES	outcome	AC50
CCCCC(CC)COCC1CO1 (stereo unspecified)	inactive	–
CCCCNc1ccc(NCCCC)c2c1C(=O)c1ccccc1C2=O	inactive	–
CCOc1nc(F)cc2nc(S(=O)(=O)Nc3c(Cl)cccc3C(=O)OC)nn12	inactive	–
O=C(Cl)c1cc(C(=O)Cl)cc(C(=O)Cl)c1	–	36.6 µM (active)
c1ccc(-c2ccccn2)nc1	inactive	–
C=CC=CC=CCCCCC	inactive	–
C=CC(=O)OCC(Br)CBr (stereo unspecified)	–	8.13 µM (active)
CC(C)(c1cc(Br)c(OCCO)c(Br)c1)c1cc(Br)c(OCCO)c(Br)c1	–	1.44 µM (active)
O=c1c2ccccc2oc2ccccc12	inactive	–
COCc1c(C(C)C)nc(C(C)C)c(/C=C/[C@@H](O)C[C@@H](O)CC(=O)O)c1-c1ccc(F)cc1	–	0.0215 µM (active)
O=C(c1ccc(O)cc1)c1ccc(O)cc1O	inactive	–
C#CC1(O)CC[C@H]2[C@@H]3CCC4=CCCC[C@@H]4[C@H]3CC[C@@]21C (stereo partly specified)	–	35.9 µM (active)
c1ccc2c(c1)ccc1cc3c(ccc4ccccc43)cc12	inactive	–
CCO[Si](C)(OCC)OCC	inactive	–
Nc1ccc(N)c(Cl)c1	–	19.4 µM (active) and 22.2 µM (active)
CCOC(=O)c1ccccc1C(=C1C=C(Br)C(=O)C(Br)=C1)c1cc(Br)c(O)c(Br)c1	–	20.1 µM (active) and 18.8 µM (active)
O=Nc1ccc(O)cc1	inactive	–
C=CCOc1c(Br)cc(Br)cc1Br	inactive	–

SMILES	outcome	AC50
N#[N+]c1ccc2c(S(=O)(=O)[O-])cccc2c1O	inactive	–
C=CCOCC(O)CCl (stereo unspecified)	inactive	–
CC(C)C(=O)C(C)C	inactive	–
CO[Si](OC)(OC)c1ccccc1	inactive	–
CCO[Si](CCCN=C=O)(OCC)OCC	inactive	–
C=C[Si](OC(C)=O)(OC(C)=O)OC(C)=O	inactive	–
CN1C(=O)N(C)C(O)C1O (stereo unspecified)	inactive	–
S=C(NC1CCCCC1)NC1CCCCC1	inactive	–
O=C1CCCN1CCO	inactive	–
CCCCC/C=C\C/C=C\CCCCCCCC(=O)OC	–	30.9 µM (active)
CCCCCCCCc1ccc(Nc2ccc(CCCCCCCC)cc2)cc1	–	0.0731 µM (active)
COc1ccc2nc(N)sc2c1	inactive	–
O=C(Nc1ccccc1SSc1ccccc1NC(=O)c1ccccc1)c1ccccc1	inactive	–
CC1OC1C1CCC2(C)OC2C1 (stereo unspecified)	inactive	–
c1ccc2c(c1)ccc1ncccc12	inactive	–
CCCCCCCCCCCCCCCC[N+](C)(C)CC	–	2.77 µM (active)
CCCCC(CC)COC(=O)c1ccccc1O (stereo unspecified)	inactive	–
C/C=C\C/C=C/CCCCCCCCOC(C)=O	–	29.5 µM (active)
